Measurements as given in PubChem BioAssay.
Where “and” joins values, the source holds several entries; their conditions need not be identical. Equal values may be shown once. Calls of active or inactive are those of the source.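 Rule for the calls, unless noted: active = normalized viability below 100% at a tested concentration; inactive = the rest.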

Tests used:
[1] = compounds altering viability of human ES cells (AID 493140; call rule not given here;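 note: cells exposed to compounds for four days before counting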); conditions: human embryonic stem cell survival screen; stronger effect = higher value
[2] = P. berghei load reduction in hepatocytes – cell-based, HepG2, luciferase luminescence, HepG2 viability, primary screen (AID 624349; in the data active = parasite load remaining mostly below about 12%, no sharp cut-off; inactive = mostly above about 10%;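 note: 100% = mean of DMSO negative control wells on the same plate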); conditions: P. berghei liver stage in HepG2, luciferase luminescence, concentration not given here; parasite load remaining: stronger effect = lower value; viability: measured here: HepG2 viability without parasites
[3] = tested on: Aerobactin synthetase IucA (Klebsiella pneumoniae); experiment: inhibition of K. pneumoniae IucA enzyme – biochemical, Tocris library, absorbance (AID 1345561; call rule not given here;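 note: 100% = enzyme without compound and 0% = no enzyme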); conditions: purified IucA enzyme assay, absorbance (OD) read-out; stronger effect = lower value;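 tested at 8 µM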
[4] = viability loss with induced miR-34 in A549 – imaging, A549 dox-inducible miR-34, nuclei and caspase counts, primary screen (AID 1347080;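 active = compounds whose cell count with miR-34 switched on is under 0.7 times the count with it off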); conditions: A549 miR-34 inducible, Hoechst nuclei count, 48 h
[5] = chitosan synthesis blockers in C. neoformans – flow cytometry, Cibacron Brilliant Red staining (AID 1347148; call rule not given here;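 note: compound exposure lasted three days at 37 degrees C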); conditions: Cryptococcus neoformans chitosan, stronger effect = lower value; at 10 µM unless noted
[6] = MELAS cybrid and Rieske KO viability enhancers – cell-based, MELAS cybrids, Rieske KO mouse fibroblasts, CellTiter-Glo, primary screen (AID 1508586;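 active = mean z-score across replicates of 1.96 or higher in either the MELAS or the Rieske mutant cell line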;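 note: z relative to plate mean and SD of compound and empty wells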); conditions: low glucose
[7] = drug combination growth inhibition, ovarian cancer – cell-based, oncology-focused library, rucaparib conditional, profiling panel (AID 1508598); conditions: patient-derived ovarian cancer cells, CellTiter-Glo viability, 144 h, stronger effect = lower value
[8] = galactose survival enhancers in mitochondrial complex I cybrids – cell-based, galactose medium, ATP luminescence, primary screen (AID 1645843;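 active = z-score of at least 1.8 in each of two replicates, scored against plate mean and spread of sample wells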;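 note: positive z means more ATP and so rescue of galactose-driven cybrid death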); conditions: complex I mutant cybrid cells, 72 h, stronger effect = higher value
[9] = compounds altering HSF1 focus formation in cells – imaging, Selleck Cancer Library (AID 1347162; in the data active = plate-normalised HSF1 focus index below about 0.46); conditions: human cells, HSF1 nuclear foci imaging, at 10 µM; SSMD: measured here: HSF1 foci SSMD mean; cell count: measured here: cell number; plate-normalised HSF1 focus index: stronger effect = lower value
[10] = growth inhibition, single agent or in combination, cell-based, chromothripsis tumors, cisplatin or BGB combos (AID 1671449; in the data active = inhibition above about 80%;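 note: cells exposed for 96 hours; 0% = vehicle DMSO and 100% = killing by high DMSO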); conditions: LFS_MB_P medulloblastoma cells
[11] = growth inhibition, single agent and combos, cell-based, chromothripsis tumors, cisplatin or BGB combos (AID 1671450; in the data active = inhibition above about 80%;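 note: cells exposed to compound for four days; 0% = vehicle DMSO and 100% = cell killing by high DMSO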); conditions: HDN33 neuroblastoma cells, stronger effect = higher value
[12] = growth inhibition, single agents and combos, ICB984, cell-based, cisplatin or BGB combos, synergistic combos for chromothripsis tumors (AID 1671451; call rule not given here;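 note: cells exposed for 96 hours before readout; 0% = vehicle DMSO and 100% = killing by high DMSO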); conditions: ICB984 medulloblastoma cells, drug combinations, stronger effect = higher value
[13] = growth inhibition, single agents and combos, HTB85, cell-based, BGB or cisplatin IC20 combos, synergistic combos for chromothripsis tumors (AID 1671453; in the data active = inhibition above about 80%;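 note: cells exposed for 96 hours before readout; 0% = vehicle DMSO and 100% = high DMSO killing control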); conditions: HTB85 osteosarcoma cells, drug combinations, stronger effect = higher value
[14] = stronger effect = lower value, cell number ratio, induced over uninduced
[15] = measured here: relative caspase fold change +Dox/-Dox
[16] = measured here: total cells with miR-34 induction, stronger effect = lower value
[17] = measured here: total cells without miR-34 induction

CN(C)CCCn1cc(C2=C(c3c[nH]c4ccccc34)C(=O)NC2=O)c2ccccc21
survival [1]: 60.4 (inactive)
parasite load remaining [2]: 40.8% (inactive)
viability [2]: 101%
remaining activity [3]: 99.8% (inactive)
fold change [4, 14]: 1.07 (inactive) and 1 (inactive) and 1.3 (inactive)
fold change [4, 15]: 0.742 and 0.718 and 1.02
cell count [4, 16]: 1180 and 5040 and 4700
cell count [4, 17]: 1100 and 5040 and 3620
fold fluorescence [5]: 5.95 [at 121.2 µM] (inactive)
z-score ([6]; MELAS cybrid survival, CellTiter-Glo 48 h, stronger effect = higher value): -0.455 (inactive)
z-score ([6]; Rieske KO mouse fibroblast survival, CellTiter-Glo 72 h): -0.16
viability ([7]; at 0.000305 µM, OCI-C5x cells, with rucaparib 10 µM, 100% = cells with rucaparib alone): 111% (inactive)
viability ([7]; at 0.000305 µM, OCI-C5x cells, without rucaparib): 113% (inactive)
viability ([7]; at 0.000305 µM, OCI-P5x cells, with rucaparib 20 µM, 100% = cells with rucaparib alone): 94.2% (active)
viability ([7]; at 0.000305 µM, OCI-P5x cells, without rucaparib): 96.8% (active)
viability ([7]; at 0.00122 µM, OCI-C5x cells, with rucaparib 10 µM, 100% = cells with rucaparib alone): 124% (inactive)
viability ([7]; at 0.00122 µM, OCI-C5x cells, without rucaparib): 118% (inactive)
viability ([7]; at 0.00122 µM, OCI-P5x cells, with rucaparib 20 µM, 100% = cells with rucaparib alone): 102% (inactive)
viability ([7]; at 0.00122 µM, OCI-P5x cells, without rucaparib): 96% (active)
viability ([7]; at 0.00488 µM, OCI-C5x cells, with rucaparib 10 µM, 100% = cells with rucaparib alone): 118% (inactive)
viability ([7]; at 0.00488 µM, OCI-C5x cells, without rucaparib): 118% (inactive)
viability ([7]; at 0.00488 µM, OCI-P5x cells, with rucaparib 20 µM, 100% = cells with rucaparib alone): 104% (inactive)
viability ([7]; at 0.00488 µM, OCI-P5x cells, without rucaparib): 101% (inactive)
viability ([7]; at 0.0195 µM, OCI-C5x cells, with rucaparib 10 µM, 100% = cells with rucaparib alone): 118% (inactive)
viability ([7]; at 0.0195 µM, OCI-C5x cells, without rucaparib): 108% (inactive)
viability ([7]; at 0.0195 µM, OCI-P5x cells, with rucaparib 20 µM, 100% = cells with rucaparib alone): 103% (inactive)
viability ([7]; at 0.0195 µM, OCI-P5x cells, without rucaparib): 105% (inactive)
viability ([7]; at 0.0781 µM, OCI-C5x cells, with rucaparib 10 µM, 100% = cells with rucaparib alone): 113% (inactive)
viability ([7]; at 0.0781 µM, OCI-C5x cells, without rucaparib): 120% (inactive)
viability ([7]; at 0.0781 µM, OCI-P5x cells, with rucaparib 20 µM, 100% = cells with rucaparib alone): 101% (inactive)
viability ([7]; at 0.0781 µM, OCI-P5x cells, without rucaparib): 105% (inactive)
viability ([7]; at 0.313 µM, OCI-C5x cells, with rucaparib 10 µM, 100% = cells with rucaparib alone): 120% (inactive)
viability ([7]; at 0.313 µM, OCI-C5x cells, without rucaparib): 134% (inactive)
viability ([7]; at 0.313 µM, OCI-P5x cells, with rucaparib 20 µM, 100% = cells with rucaparib alone): 108% (inactive)
viability ([7]; at 0.313 µM, OCI-P5x cells, without rucaparib): 109% (inactive)
viability ([7]; at 1.25 µM, OCI-C5x cells, with rucaparib 10 µM, 100% = cells with rucaparib alone): 122% (inactive)
viability ([7]; at 1.25 µM, OCI-C5x cells, without rucaparib): 130% (inactive)
viability ([7]; at 1.25 µM, OCI-P5x cells, with rucaparib 20 µM, 100% = cells with rucaparib alone): 116% (inactive)
viability ([7]; at 1.25 µM, OCI-P5x cells, without rucaparib): 109% (inactive)
viability ([7]; at 5 µM, OCI-C5x cells, with rucaparib 10 µM, 100% = cells with rucaparib alone): 109% (inactive)
viability ([7]; at 5 µM, OCI-C5x cells, without rucaparib): 146% (inactive)
viability ([7]; at 5 µM, OCI-P5x cells, with rucaparib 20 µM, 100% = cells with rucaparib alone): 101% (inactive)
viability ([7]; at 5 µM, OCI-P5x cells, without rucaparib): 105% (inactive)
z-score [8]: -0.475 (inactive)

N.N.O=C(O)C1(C(=O)O)CCC1.[Pt]
parasite load remaining [2]: 105% (inactive) and 45.1% (inactive)
viability [2]: 75.3% and 97.1%
remaining activity [3]: 100% (inactive)
fold change [4, 14]: 0.91 (inactive) and 1.06 (inactive)
fold change [4, 15]: 1.49 and 3.05
cell count [4, 16]: 7500 and 6220
cell count [4, 17]: 8240 and 5890
SSMD [9]: 2.09
cell count [9]: 7840
plate-normalised HSF1 focus index [9]: 1.08 (inactive)
z-score [8]: -0.15 (inactive)
inhibition ([10]; at 0.5 µM, stronger effect = higher value): -25.8% (inactive) and -25% (inactive)
inhibition ([10]; measured here: combination with BGB IC20, at 0.005 µM): -21.9% and -15.8%
inhibition ([10]; measured here: combination with BGB IC40, at 0.005 µM): -33.4% and -11.2%
inhibition ([10]; measured here: combination with BGB IC40, at 0.05 µM): -8.87% and -31.1%
inhibition ([10]; measured here: combination with cisplatin, at 0.5 µM, stronger effect = higher value): -41.1% and -20.3%
inhibition ([10]; measured here: combination with cisplatin, at 5 µM, stronger effect = higher value): -26.5% and -12.9%
inhibition ([11]; BGB combo, at 5 µM): -9.54% and -0.176%
inhibition ([11]; at 0.5 µM): -16.9% (inactive) and -34.4% (inactive)
inhibition ([11]; cisplatin combo, at 5 µM): -4.51% and -16.2%
inhibition ([11]; measured here: with BGB IC20 combination, at 0.5 µM): -16.3% and -33.3%
inhibition ([11]; measured here: with cisplatin IC20 combination, at 0.5 µM): 7.01% and -41.5%
inhibition ([11]; single agent, at 5 µM): -8.33% and -8.24%
inhibition ([12]; BGB IC20 combo, at 0.005 µM): -23.8% and 9.43%
inhibition ([12]; BGB IC40 combo, at 0.005 µM): -28.7% and -26%
inhibition ([12]; BGB IC40 combo, at 0.05 µM): -33.8% and -31.4%
inhibition ([12]; at 0.5 µM): -17.7% (inactive) and -35.2% (inactive)
inhibition ([12]; cisplatin combo, at 0.05 µM): -33.8% and -36.1%
inhibition ([12]; cisplatin combo, at 0.5 µM): -26.5% and -43.2%
inhibition ([12]; cisplatin combo, at 5 µM): -41.9% and -11%
inhibition ([12]; measured here: 5 uM single agent, at 5 µM): -8.78% and -6.62%
inhibition ([13]; at 0.5 µM): -12.1% (inactive) and -29.4% (inactive)
inhibition ([13]; measured here: with BGB IC20, at 0.5 µM): -30.4% and -34.9%
inhibition ([13]; measured here: with BGB IC20, at 5 µM): 11.7% and -2.3%
inhibition ([13]; measured here: with cisplatin IC20, at 0.5 µM): 2.42% and -41.2%
inhibition ([13]; measured here: with cisplatin IC20, at 5 µM): 0.587% and 34.7%
inhibition ([13]; single agent, at 5 µM): -3.92% and 13.4%
